Experimental data reported in PubChem BioAssay AID651911 (Vanderbilt Specialized Chemistry Center, 2012).
Calls of active or inactive are those of the source. How the calls were made is not given here.

Target: Histone deacetylase 11 (Homo sapiens) (UniProt Q96DB2)
Assay: HDAC11 deacetylase inhibition, profiling panel, selectivity assay for E-cadherin restoration project, biochemical, human (AID 651911)

Sequence of Histone deacetylase 11 (Homo sapiens) (Q96DB2 whole entry, looked up): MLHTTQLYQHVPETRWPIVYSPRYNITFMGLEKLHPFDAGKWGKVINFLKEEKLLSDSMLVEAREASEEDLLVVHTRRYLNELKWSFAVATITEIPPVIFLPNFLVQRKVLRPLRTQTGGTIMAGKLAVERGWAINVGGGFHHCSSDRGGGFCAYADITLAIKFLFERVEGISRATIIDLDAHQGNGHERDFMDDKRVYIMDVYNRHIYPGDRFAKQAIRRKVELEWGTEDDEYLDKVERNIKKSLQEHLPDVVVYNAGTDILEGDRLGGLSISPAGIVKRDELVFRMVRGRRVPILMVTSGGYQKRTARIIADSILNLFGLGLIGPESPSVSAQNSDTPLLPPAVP

O=C(NCCCNC(=O)c1ccc[nH]c1=O)c1cc(-c2ccccc2)on1
outcome: inactive
